ALOX12 inh – Primary qHTS assay for inhibitors of human arachidonate 12S-lipoxygenase (ALOX12): Round 2. purified 12hLO, xylenol orange hydroperoxide absorbance. Potency, µM (series often up to 108 µM), for inactives: at the highest dose activity change, negative = inhibition, hits mostly inhibitors. actives 1.1% (n = 580,000); also: potency is read from the fitted curve at half-maximal effect
Target sequence (P18054 whole entry, looked up): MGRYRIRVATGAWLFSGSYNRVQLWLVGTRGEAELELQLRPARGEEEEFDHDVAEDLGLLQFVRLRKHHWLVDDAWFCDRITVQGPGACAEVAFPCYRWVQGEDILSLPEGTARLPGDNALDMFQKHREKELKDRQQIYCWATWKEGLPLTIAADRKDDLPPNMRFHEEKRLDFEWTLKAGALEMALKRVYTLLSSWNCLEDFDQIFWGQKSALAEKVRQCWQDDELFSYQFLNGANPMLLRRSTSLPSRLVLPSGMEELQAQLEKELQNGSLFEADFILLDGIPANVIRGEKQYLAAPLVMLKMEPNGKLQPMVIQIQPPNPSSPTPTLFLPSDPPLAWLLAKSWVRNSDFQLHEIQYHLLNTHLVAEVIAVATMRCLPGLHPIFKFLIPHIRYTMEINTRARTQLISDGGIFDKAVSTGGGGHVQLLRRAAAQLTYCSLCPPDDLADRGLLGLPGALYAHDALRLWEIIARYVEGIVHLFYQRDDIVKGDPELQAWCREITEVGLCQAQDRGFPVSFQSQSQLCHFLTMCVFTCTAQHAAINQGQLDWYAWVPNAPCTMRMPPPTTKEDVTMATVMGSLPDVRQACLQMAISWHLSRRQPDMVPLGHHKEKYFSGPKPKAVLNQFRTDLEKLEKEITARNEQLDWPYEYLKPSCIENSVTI
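Purified human 12hLO (150 nM final) in 25 mM Hepes, 0.01% Triton X-100, pH 7.0 was preincubated 15 min at room temperature with compound. Then 40 uM arachidonic acid was added, 30 min. Hydroperoxide was read by Fe-XO absorbance ratio 573/405 nm.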
DT40 TDP1 CPT – qHTS for Inhibitors of human tyrosyl-DNA phosphodiesterase 1 (TDP1): qHTS in cells in presence of CPT | Potency, µM (series often up to 46.2 µM), for inactives: at the top dose activity change, negative = growth inhibition, hits mostly inhibitors | actives 12% (n = 420,000) | chicken DT40 Tdp1-/-;hTDP1 cells + 20 nM CPT, ATP luminescence, 48 h; also: potency is read from the fitted curve at half-maximal effect; nearly all actives have a fitted effect of over 55% in size
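Chicken DT40 Tdp1-/- cells stably complemented with human TDP1 were seeded at 400 cells/well in medium containing 20 nM camptothecin, exposed to pin-transferred compounds, and grown at 37 °C for at least 48 hr. Viability was read as ATP luminescence.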
TDP1 cell noCPT – qHTS for Inhibitors of human tyrosyl-DNA phosphodiesterase 1 (TDP1): qHTS in cells in absence of CPT. DT40 Tdp1-/- hTDP1 cells, no CPT, ATP luminescence, 48 h. Potency, µM (titrated, usually from 46.2 µM), without a hit: at the highest dose activity change, negative = growth inhibition, hits mostly inhibitors. actives 15% (n = 420,000); also: potency is read from the fitted curve at half-maximal effect; nearly all actives have a fitted effect of over 55% in size
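Growth of hTDP1-complemented DT40 Tdp1-knockout cells is measured by ATP luminescence after at least 48 hr compound exposure at 37 °C, with DMSO substituting for the 20 nM CPT used in the parallel screen.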
HT1080 IDH1KD tx – qHTS for induction of synthetic lethality in tumor cells producing 2HG: qHTS for the HT-1080-IDH1KD cell line | actives 2% (n = 360,000) | Potency, µM (series often up to 46.1 µM), for the others: at the highest dose activity, negative = toxicity, most hits filed as cytotoxic | HT-1080 IDH1 knockdown viability, ATP luminescence, 48 h;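 also: potency is read from the fitted curve at half-maximal effect; 0% = DMSO wells and -100% = cell-free medium wells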
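Knockdown cells (IDH1KD HT-1080) received compounds 2 h after plating at 750 cells/well and were kept 48 h at 37 °C in 5% FBS RPMI. A CellTiter-Glo luminescence read gave % activity for curve fitting.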
IL1B secr inh – qHTS for Inhibitors of Inflammasome Signaling: IL-1-beta AlphaLISA Primary Screen | THP-1 LPS/ATP IL-1B secretion, AlphaLISA, 16 h; hits give low values | activity change, % at 57.5 µM | actives 4.7% (n = 360,000) | AID 743279, 2014; in the data active = activity change below about -50%; inconclusive = mostly about -30% to -49%
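THP-1 cells pretreated 1 hr with compounds (up to 57.5 uM final), then stimulated with LPS (250 ng/mL final) plus ATP (1.25 mM final); secreted IL-1B measured by AlphaLISA after 16 hr, decreased signal indicating inhibition.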
HT1080-NT tox – qHTS for induction of synthetic lethality in tumor cells producing 2HG: qHTS for the HT-1080-NT fibrosarcoma cell line; HT-1080-NT fibrosarcoma viability, CellTiter-Glo ATP luminescence, 48 h; Potency, µM (series often up to 46.1 µM), inactives show at the highest dose activity, negative = less viability, actives largely listed as cytotoxic; actives 1.6% (n = 360,000); AID 686970, 2013;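 also: NT is the 2HG producing partner of a matched IDH1 knockdown line; potency is read from the fitted curve at half-maximal effect; 0% = DMSO-treated cells and -100% = media-only wells without cells; nearly all actives have a fitted effect of over 55% in size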
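Luminescent CellTiter-Glo readout after 48 hours of compound exposure at 37 degrees C defined viability of HT-1080-NT cells. Activity was normalized to DMSO wells and cell-free media wells; concentration-response curves were fitted and assigned curve classes.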
Starred values were filed as active, the others as inactive; ? = inconclusive; . = no result given; [ ] = another dose, or the depositor's remark. This excerpt belongs to a sample that is enriched for hits. Unless noted, calls follow the shape of the dose curve; as a rule, active = well fitted curve in the direction sought with a large enough effect; inconclusive = small, poorly fitted or top-dose-only effect, or another doubt; inactive = no such curve, though single readings can be large; an effect the other way counts as inactive or inconclusive. Unless noted, % is scaled to controls: 0 for no effect and ±100 for the full control effect.

SMILES	ALOX12 inh	DT40 TDP1 CPT	TDP1 cell noCPT	HT1080 IDH1KD tx	IL1B secr inh	HT1080-NT tox
COc1ccc(CCC(=O)Nc2nnc(C)s2)cc1	0%	?	-20%	8%	.	23%
O=C(/C=C/c1ccc(N2CCCCC2)c([N+](=O)[O-])c1)c1ccc(S(=O)(=O)N2CCCC2)cc1	-3%	9.2µM*	9.2µM*	3%	6	7%
COc1ccc(N2CCN(C(=O)CSc3nnc4c(C)cc5ccccc5n34)CC2)cc1	-19%	16µM*	13µM*	-2%	16	-4%
Cc1ccc(Nc2cc(C)nc3ccccc23)c(C)c1	0%	12µM*	12µM*	?	-95*	?
CC(C)(C)c1ccc(Cn2nnc3c(=O)[nH]c(C4CCN(C(=O)c5ccco5)CC4)nc32)cc1	?	-20%	?	?	-67*	?
Cc1oc(-c2ccc(Cl)cc2)nc1CN1CCCC(C(=O)NCCc2ccc(Cl)cc2)C1 (configuration not stated)	-21%	7.3µM*	5.8µM*	.	.	.
O=C(N/N=C/c1cccc(O)c1)c1ccc(NC(=O)C2CCCCC2)cc1	472%	?	?	-27%	-2	-7%
O=C(c1cccc(N2C(=O)C3CC=CCC3C2=O)c1)N1CCCc2ccccc21 (configuration not stated)	?	?	1.5µM*	1%	18	6%
CCOc1ccc(/C=C/C2=Cc3c(sc(NC(=O)CSc4n[nH]c(N)n4)c3C#N)C(C)(C)C2)cc1	?	13µM*	15µM*	?	-93*	?
CC(=O)Nc1ccc(NC(=O)c2cc(C(C)C)nc3ccccc23)cc1	-11%	.	.	.	.	.
Cc1ccccc1Oc1ccc2c(c1)[C@@H]1C[C@H](N(C)C(=O)c3ccco3)[C@H]([C@H](C)O)C(=O)N1CC2	?	?	18µM*	-5%	0	-2%
COc1cc(/C=N/NC(=O)c2ccncc2)ccc1OCC(=O)Nc1ccc(C)c(C)c1	-10%	?	?	-6%	17	-7%
COC(=O)c1ccc(Oc2nc(N(C)C)nc(N3CCCCC3)n2)cc1	-28%	.	.	.	.	.
CCOc1ccc(NC(=O)c2c(Nc3ccc(OC)cc3OC)sc(C(=O)c3ccc(Cl)cc3)c2N)cc1	-5%	12µM*	13µM*	.	.	.
CN1CCOc2c(C(=O)NCc3cccnc3)cc(-c3ccccc3F)cc21	3%[176 µM]	.	.	.	.	.
CC(=O)NC(C)c1ccc(C(=O)CSc2nnc(C3CC3)n2Cc2ccccc2)cc1 (configuration not stated)	-25%	.	.	.	.	.
CCOC1=C2CN(S(=O)(=O)c3ccc(C)cc3)[C@H](c3ccccc3)C[C@@H]2N(S(=O)(=O)c2ccccc2C)[C@H](c2ccccc2)C1	-1%	-29%	?	11%	0	17%
Cc1nn(-c2ccccc2)c(Cl)c1C(=O)NCCCCNC(=O)c1c(C)nn(-c2ccccc2)c1Cl	14%	4%	-5%	1%	-14	1%
CCCCCC1CCC(c2ccc(C(N)=O)cc2)CC1 (configuration not stated)	4%	6%	-6%	?	30	23%
CSCCC(C)N1CCC(Oc2ccc(C(=O)N3CCCC3)cc2)CC1 (configuration not stated)	?	-5%	-2%	-8%	0	-4%
Cc1onc(-c2c(Cl)cccc2Cl)c1C(=O)c1c[nH]c(C(=O)NCC2CCCO2)c1 (configuration not stated)	75%	?	13µM*	5%	-6	-6%

Compound activity from PubChem BioAssay.
